# Assay results: PMC5540273 (PLoS ONE, 2017)
# Where “and” joins values, the source holds several entries; their conditions need not be identical. Equal values may be shown once. Read-outs that look alike come from different tables or passages of the source.
# Experiments:
# [1] = tested on: CSNK2A1; details: concentration: 1 μM, replicates: in singlicate, n = 1
# [2] = tested on: CSNK2A2; details: concentration: 1 μM, replicates: in singlicate, n = 1
# [3] = tested on: T1, CTK; details: concentration: 1 μM, replicates: in singlicate, n = 1
# T1 construct: gene MATK
# [4] = tested on: DAPK1; details: concentration: 1 μM, replicates: in singlicate, n = 1
# [5] = tested on: DAPK2; details: concentration: 1 μM, replicates: in singlicate, n = 1
# [6] = tested on: DAPK3; details: concentration: 1 μM, replicates: in singlicate; n = 1
# [7] = tested on: T2, DCAMKL1; details: concentration: 1 μM, replicates: in singlicate, n = 1
# T2 construct: gene DCLK1
# [8] = tested on: T3, DCAMKL2; details: concentration: 1 μM, replicates: in singlicate; n = 1
# T3 construct: gene DCLK2
# [9] = tested on: T4, DCAMKL3; details: concentration: 1 μM, replicates: in singlicate, n = 1
# T4 construct: gene DCLK3
# [10] = tested on: DDR1; details: concentration: 1 μM, replicates: in singlicate, n = 1
# [11] = tested on: DDR2; details: concentration: 1 μM, replicates: in singlicate, n = 1
# [12] = tested on: T5, DLK; details: concentration: 1 μM, replicates: in singlicate, n = 1
# T5 construct: gene MAP3K12
# [13] = tested on: T6, DMPK2; details: concentration: 1 μM, replicates: in singlicate, n = 1
# T6 construct: gene CDC42BPG
# [14] = tested on: DMPK; details: concentration: 1 μM, replicates: in singlicate; n = 1
# [15] = tested on: T7, DRAK1; details: concentration: 1 μM, replicates: in singlicate; n = 1
# T7 construct: gene STK17A
# [16] = tested on: T8, DRAK2; details: concentration: 1 μM, replicates: in singlicate, n = 1
# T8 construct: gene STK17B
# [17] = tested on: DYRK1A; details: concentration: 1 μM, replicates: in singlicate; n = 1
# [18] = tested on: DYRK1B; details: concentration: 1 μM, replicates: in singlicate, n = 1
# [19] = tested on: DYRK2; details: concentration: 1 μM, replicates: in singlicate; n = 1
# [20] = tested on: EGFR; details: concentration: 1 μM, replicates: in singlicate, n = 1
# 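Also: KINOMEscan kinase panel screen.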
smiles,measurement,setting,value
Fc1cccc(COc2ccc(Nc3ncnc4sc(-c5ccc[nH]5)cc34)cc2Cl)c1 [GW707818],%Inh,[1],0%
same,%Inh,[2],0%
same,%Inh,[3],0%
same,%Inh,[4],28%
same,%Inh,[5],0%
same,%Inh,[6],22%
same,%Inh,[7],28%
same,%Inh,[8],0%
same,%Inh,[9],30%
same,%Inh,[10],4%
same,%Inh,[11],21%
same,%Inh,[12],40%
same,%Inh,[13],0%
same,%Inh,[14],0%
same,%Inh,[15],3%
same,%Inh,[16],0%
same,%Inh,[17],0%
same,%Inh,[18],38%
same,%Inh,[19],8%
same,%Inh,[20],100%
COc1ccc(-c2nc3n(c2-c2ccncc2)CCC3)cc1 [SKF-104493],%Inh,[1]; 1 µM,0% and 2%
same,%Inh,[2]; 1 µM,13% and 15%
same,%Inh,[3]; 1 µM,25% and 0%
same,%Inh,[4]; 1 µM,82% and 21%
same,%Inh,[5]; 1 µM,0% and 6%
same,%Inh,[6],0%
same,%Inh,[7]; 1 µM,21% and 0%
same,%Inh,[8],0%
same,%Inh,[9]; 1 µM,0% and 18%
same,%Inh,[10]; 1 µM,33% and 67%
same,%Inh,[11]; 1 µM,31% and 51%
same,%Inh,[12]; 1 µM,0% and 20%
same,%Inh,[13]; 1 µM,0% and 15%
same,%Inh,[14],0%
same,%Inh,[15],0%
same,%Inh,[16]; 1 µM,2% and 0%
same,%Inh,[17],0%
same,%Inh,[18]; 1 µM,0% and 5%
same,%Inh,[19],0%
same,%Inh,[20]; 1 µM,0% and 15%
CC(C)N1CCC(n2cnc(-c3ccc(F)cc3)c2-c2ccnc(N)n2)CC1 [SB-223132],%Inh,[1],0%
same,%Inh,[2],0%
same,%Inh,[3],0%
same,%Inh,[4],26%
same,%Inh,[5],0%
same,%Inh,[6],17%
same,%Inh,[7],22%
same,%Inh,[8],4%
same,%Inh,[9],20%
same,%Inh,[10],46%
same,%Inh,[11],38%
same,%Inh,[12],0%
same,%Inh,[13],11%
same,%Inh,[14],0%
same,%Inh,[15],7%
same,%Inh,[16],7%
same,%Inh,[17],0%
same,%Inh,[18],5%
same,%Inh,[19],0%
same,%Inh,[20],10%
COC(=O)c1cccc(NC(=O)NCCNc2ccnc(Nc3ccc(F)cc3)n2)c1 [GSK1379883],%Inh,[1],0%
same,%Inh,[2],23%
same,%Inh,[3],0%
same,%Inh,[4],0%
same,%Inh,[5],0%
same,%Inh,[6],13%
same,%Inh,[7],88%
same,%Inh,[8],0%
same,%Inh,[9],24%
same,%Inh,[10],0%
same,%Inh,[11],17%
same,%Inh,[12],31%
same,%Inh,[13],8%
same,%Inh,[14],0%
same,%Inh,[15],0%
same,%Inh,[16],0%
same,%Inh,[17],0%
same,%Inh,[18],14%
same,%Inh,[19],5%
same,%Inh,[20],3%
COC(=O)c1c(-c2ccccc2)c2cc(Cl)ccc2c(=O)n1Cc1ccc(S(C)(=O)=O)cc1,%Inh,[1],3%
same,%Inh,[2],35%
same,%Inh,[3],3%
same,%Inh,[4],21%
same,%Inh,[5],0%
same,%Inh,[6],0%
same,%Inh,[7],5%
same,%Inh,[8],1%
same,%Inh,[9],4%
same,%Inh,[10],51%
same,%Inh,[11],5%
same,%Inh,[12],0%
same,%Inh,[13],0%
same,%Inh,[14],0%
same,%Inh,[15],0%
same,%Inh,[16],3%
same,%Inh,[17],17%
same,%Inh,[18],10%
same,%Inh,[19],44%
same,%Inh,[20],6%
CS(=O)(=O)CCNCc1ccc(-c2ccc3ncnc(Nc4ccc(OCc5ccccc5)c(Cl)c4)c3c2)o1.Cl [GW574783],%Inh,[1],3%
same,%Inh,[2],5%
same,%Inh,[3],0%
same,%Inh,[4],0%
same,%Inh,[5],0%
same,%Inh,[6],0%
same,%Inh,[7],0%
same,%Inh,[8],0%
same,%Inh,[9],4%
same,%Inh,[10],10%
same,%Inh,[11],39%
same,%Inh,[12],25%
same,%Inh,[13],2%
same,%Inh,[14],16%
same,%Inh,[15],16%
same,%Inh,[16],0%
same,%Inh,[17],0%
same,%Inh,[18],0%
same,%Inh,[19],0%
same,%Inh,[20],100%
Fc1cccc(COc2ccc(Nc3ncnc4nn5ccccc5c34)cc2Cl)c1 [GW689066],%Inh,[1],0%
same,%Inh,[2],0%
same,%Inh,[3],0%
same,%Inh,[4],0%
same,%Inh,[5],0%
same,%Inh,[6],7%
same,%Inh,[7],0%
same,%Inh,[8],0%
same,%Inh,[9],9%
same,%Inh,[10],0%
same,%Inh,[11],37%
same,%Inh,[12],52%
same,%Inh,[13],0%
same,%Inh,[14],0%
same,%Inh,[15],87%
same,%Inh,[16],0%
same,%Inh,[17],8%
same,%Inh,[18],0%
same,%Inh,[19],0%
Cl.Fc1ccccc1COc1ccc(Nc2ncnc3ccc(-c4nnc(C(F)(F)F)o4)cc23)cc1Cl [GW424170],%Inh,[1],0%
same,%Inh,[2],15%
same,%Inh,[3],0%
same,%Inh,[4],0%
same,%Inh,[5],0%
same,%Inh,[6],5%
same,%Inh,[7],10%
same,%Inh,[8],1%
same,%Inh,[9],7%
same,%Inh,[10],6%
same,%Inh,[11],18%
same,%Inh,[12],11%
same,%Inh,[13],11%
same,%Inh,[14],0%
same,%Inh,[15],4%
same,%Inh,[16],0%
same,%Inh,[17],4%
same,%Inh,[18],0%
same,%Inh,[19],11%
same,%Inh,[20],99.4%
Cc1ccc(O)cc1Nc1cc(C(F)(F)F)nc2ccc(-c3ccncc3)cc12 [GW630823],%Inh,[1],0%
same,%Inh,[2],2%
same,%Inh,[3],2%
same,%Inh,[4],16%
same,%Inh,[5],17%
same,%Inh,[6],11%
same,%Inh,[7],25%
same,%Inh,[8],0%
same,%Inh,[9],15%
same,%Inh,[10],40%
same,%Inh,[11],0%
same,%Inh,[12],0%
same,%Inh,[13],4%
same,%Inh,[14],0%
same,%Inh,[15],21%
same,%Inh,[16],11%
same,%Inh,[17],0%
same,%Inh,[18],7%
same,%Inh,[19],0%
same,%Inh,[20],15%
NC(=O)c1sc(-n2cnc3ccccc32)cc1OCc1ccccc1F [GSK1024306],%Inh,[1],10%
same,%Inh,[2],6%
same,%Inh,[3],12%
same,%Inh,[4],3%
same,%Inh,[5],0%
same,%Inh,[6],0%
same,%Inh,[7],0%
same,%Inh,[8],1%
same,%Inh,[9],0%
same,%Inh,[10],19%
same,%Inh,[11],25%
same,%Inh,[12],38%
same,%Inh,[13],0%
same,%Inh,[14],0%
same,%Inh,[15],4%
same,%Inh,[16],0%
same,%Inh,[17],4%
same,%Inh,[18],0%
same,%Inh,[19],17%
same,%Inh,[20],84%
COc1ccc(Nc2nccc(N3CCC(NC(=O)c4cccc(NC(C)=O)c4)C3)n2)cc1 (stereo not drawn) [GSK1379732],%Inh,[1],0%
same,%Inh,[2],1%
same,%Inh,[3],0%
same,%Inh,[4],0%
same,%Inh,[5],13%
same,%Inh,[6],18%
same,%Inh,[7],0%
same,%Inh,[8],0%
same,%Inh,[9],7%
same,%Inh,[10],0%
same,%Inh,[11],41%
same,%Inh,[12],33%
same,%Inh,[13],0%
same,%Inh,[14],13%
same,%Inh,[15],24%
same,%Inh,[16],0%
same,%Inh,[17],8%
same,%Inh,[18],87%
same,%Inh,[19],7%
same,%Inh,[20],16%
